Usually AC50 stands for the midpoint of the concentration-response curve, whichever way the signal moves.

Here are results for 15 compounds from PubChem BioAssay (EPA / NIEHS).

Records with an inconclusive call do not appear. Some compounds were tested as several samples or in several runs, with calls that do not always agree. Active and inactive are the calls of the source. The calls were made as follows: active = hit-call score of the fitted dose curve at least 0.9, where 1 is the maximum; inconclusive = response in the unintended direction; inactive = score below 0.9.

Test [1] has as its target Cellular tumor antigen p53 (Homo sapiens) (UniProt P04637). Kind of test: TOX21_p53_BLA_p5_ratio: Tox21 HCT-116 p53 Agonism Beta-lactamase Assay, Ratio, Phase 5 (AID 2283599). The procedure, abridged:
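HCT-116 cells carrying a p53-inducible beta-lactamase reporter were seeded at 4000 cells/well and dosed after 5 h with compound in DMSO (217-fold dilution). After 16 h at 37C, CCF4-AM substrate was added for 2 h, and the 460/530 nm emission ratio was scored as gain-of-signal versus DMSO.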

Test [2] is described as follows: TOX21_p53_BLA_p5_viability: Viability Assessment in the Tox21 HCT-116 p53 Agonism Beta-lactamase Assay, Phase 5 (AID 2283600). In short, it runs like this:
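Decreased CellTiter-Glo luminescence denotes lost viability. Exposure: 16 h at 37C, 5% CO2, with compounds from DMSO stocks diluted 217-fold in wells of 4000 cells.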

Test [3] concerns the target Cellular tumor antigen p53 (Homo sapiens) (UniProt P04637). Kind of test: TOX21_p53_BLA_p4_ratio: Tox21 HCT-116 p53 Agonism Beta-lactamase Assay, Ratio, Phase 4 (AID 2283601). In short, it runs like this:
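HCT116 cells carrying an inducible beta-lactamase reporter were plated at 4000 cells/well, rested 5 h, then exposed to compounds in DMSO (217-fold dilution) for 16 h at 37C. CCF4-AM substrate was loaded 2 h at room temperature; 460/530 nm emission ratio scored gain-of-signal versus DMSO.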

A short description of test [4]: Tanguay_ZF_120hpf_MORT_legacy: (Legacy) Oregon State University Tanguay Lab 120 Hour Post-fertilization zebrafish Assay for Mortality (AID 2283633).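 As to AC50: fitted as increase in binary mortality versus DMSO negative control.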 The procedure, abridged:
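Dechorionated Tropical 5D wild-type zebrafish embryos, one per well from 6 hpf, static exposure in 0.64% DMSO at 28C until 120 hpf. Mortality scored as binary by brightfield microscopy at 24 and 120 hpf.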

A short description of test [5]: Tanguay_ZF_120hpf_YSE_legacy: (Legacy) Oregon State University Tanguay Lab 120 Hour Post-fertilization zebrafish Assay for Yolk Sac Edema (AID 2283634).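 As to AC50: actives raise the incidence of yolk sac edema above the DMSO baseline.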 The procedure, abridged:
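Dechorionated Tropical 5D wild-type zebrafish embryos were exposed statically, one per well, from 6 to 120 hpf at 28C in 0.64% DMSO. Yolk sac edema was scored present/absent by brightfield at 120 hpf, and dead embryos were excluded.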

A short description of test [6]: Tanguay_ZF_120hpf_AXIS_legacy: (Legacy) Oregon State University Tanguay Lab 120 Hour Post-fertilization zebrafish Assay for Body Axis Malformation (AID 2283635). In short, it runs like this: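 Dechorionated wild-type Tropical 5D zebrafish embryos, one per well, statically exposed from 6 hpf to 120 hpf at 28C in 0.64% DMSO final. Body axis malformation scored present/absent by brightfield microscopy at 120 hpf; dead embryos excluded.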

A short description of test [7]: Tanguay_ZF_120hpf_JAW_legacy: (Legacy) Oregon State University Tanguay Lab 120 Hour Post-fertilization zebrafish Assay for Jaw Malformation (AID 2283638).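 As to AC50: active means more embryos with jaw malformation than DMSO controls.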 In short, it runs like this:
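Dechorionated Tropical 5D wild-type zebrafish embryos, one per well, exposed statically from 6 hpf to 120 hpf at 28C in 0.64% DMSO. Jaw malformation was scored by brightfield microscopy as present or absent. It was not scored in dead embryos.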

A short description of test [8]: Tanguay_ZF_120hpf_OTIC_legacy: (Legacy) Oregon State University Tanguay Lab 120 Hour Post-fertilization zebrafish Assay for Otic Vesicle Malformation (AID 2283639). The procedure, abridged:
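Brightfield scoring at 120 hpf, binary present/absent; DMSO negative control, 5uM trimethyltin chloride positive control. Static exposure at 28C, final DMSO 0.64% (vol/vol). Dead embryos not scored for malformation.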

Test [9] is described as follows: Tanguay_ZF_120hpf_PE_legacy: (Legacy) Oregon State University Tanguay Lab 120 Hour Post-fertilization zebrafish Assay for Pericardial Edema (AID 2283640).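 As to AC50: potency for increased incidence of pericardial edema versus DMSO baseline.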 In short, it runs like this:
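Tropical 5D wild-type zebrafish embryos were statically exposed until 120 hpf at 28C, with 0.64% DMSO final. Pericardial edema was scored by brightfield as present or absent; endpoints were not scored in dead embryos.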

A short description of test [10]: Tanguay_ZF_120hpf_PFIN_legacy: (Legacy) Oregon State University Tanguay Lab 120 Hour Post-fertilization zebrafish Assay for Pectoral Fin Malformation (AID 2283648).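 Also: each larva judged yes or no for fin defect by brightfield with dead larvae skipped.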 In short, it runs like this: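 Scoring of pectoral fin malformation was binary, made at 120 hpf on larvae exposed statically from 6 hpf after enzymatic chorion removal. Activity was fitted upward relative to DMSO controls at 0.64% (vol/vol).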

A short description of test [11]: Tanguay_ZF_120hpf_CFIN_legacy: (Legacy) Oregon State University Tanguay Lab 120 Hour Post-fertilization zebrafish Assay for Caudal Fin Malformation (AID 2283649). The procedure, abridged: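 Dechorionated Tropical 5D wild-type embryos, one per well from 6 hpf, static exposure to 120 hpf at 28C in 0.64% DMSO. Caudal fin malformation scored by brightfield as present/absent; not scored in dead embryos.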

A short description of test [12]: Tanguay_ZF_120hpf_PIG_legacy: (Legacy) Oregon State University Tanguay Lab 120 Hour Post-fertilization zebrafish Assay for Pigmentation Malformation (AID 2283650). In short, it runs like this:
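Endpoint is incidence of abnormal pigmentation at 120 hpf in dechorionated 5D zebrafish exposed singly from 6 hpf at 28C, DMSO vehicle at 0.64%. Embryos dying by 24 or 120 hpf are excluded from scoring.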

A short description of test [13]: Tanguay_ZF_120hpf_CIRC_legacy: (Legacy) Oregon State University Tanguay Lab 120 Hour Post-fertilization zebrafish Assay for Circulatory Malformation (AID 2283651). The procedure, abridged:
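Static exposure, 6–120 hpf, 28C, sealed and dark; one dechorionated 5D embryo/well; DMSO 0.64% v/v final. Binary circulation endpoint by brightfield; dead embryos not scored.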

Test [14] in a line: Tanguay_ZF_120hpf_SWIM_legacy: (Legacy) Oregon State University Tanguay Lab 120 Hour Post-fertilization zebrafish Assay for Swim Bladder Malformation (AID 2283654).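 Also: swim bladder malformation in each larva scored yes or no under brightfield.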 The procedure, abridged: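 Static waterborne exposure of single dechorionated Tropical 5D zebrafish embryos, 6–120 hpf, 28C, 0.64% DMSO final. Read-out: swim bladder malformation, present/absent, relative to DMSO negative control; trimethyltin chloride 5uM served as positive control.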

Test [15] is described as follows: Tanguay_ZF_120hpf_TRUN_legacy: (Legacy) Oregon State University Tanguay Lab 120 Hour Post-fertilization zebrafish Assay for Truncated Body (AID 2283655). In short, it runs like this: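 Dechorionated Tropical 5D wild-type embryos placed singly from 6 hpf and statically exposed to 120 hpf at 28C, final DMSO 0.64%. Truncated body scored as present/absent by brightfield; not scored in dead embryos.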

A short description of test [16]: Tanguay_ZF_120hpf_NC_legacy: (Legacy) Oregon State University Tanguay Lab 120 Hour Post-fertilization zebrafish Assay for Notochord and Tail Malformation (AID 2283656). The procedure, abridged:
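Binary notochord-distortion calls, made by brightfield inspection, form the read-out; activity is fitted in the positive direction against DMSO. Exposure ran statically from 6 to 120 hpf at 28C with 0.64% DMSO.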

Sequence of Cellular tumor antigen p53 (Homo sapiens) (P04637 whole entry, looked up): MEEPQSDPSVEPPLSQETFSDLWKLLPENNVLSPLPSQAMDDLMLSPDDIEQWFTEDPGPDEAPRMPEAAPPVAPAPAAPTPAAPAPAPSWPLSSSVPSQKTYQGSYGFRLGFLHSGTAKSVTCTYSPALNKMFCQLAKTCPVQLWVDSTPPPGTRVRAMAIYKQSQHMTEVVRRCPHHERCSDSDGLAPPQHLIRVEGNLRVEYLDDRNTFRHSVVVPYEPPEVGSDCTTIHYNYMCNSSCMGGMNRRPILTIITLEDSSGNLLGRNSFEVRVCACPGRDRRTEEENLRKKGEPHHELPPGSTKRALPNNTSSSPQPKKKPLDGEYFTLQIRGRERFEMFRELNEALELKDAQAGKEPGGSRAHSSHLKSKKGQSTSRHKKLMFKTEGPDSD

With `COc1cc(-c2ccc(N)c(OC)c2)ccc1N`, the AC50 in test [1] was 71.3 µM (active); in [3] it was 64 µM (active); in [5], 32.8 µM (active); in test [7] it was 47 µM (active); in test [9], 12.5 µM (active); in test [10], 87.5 µM (active). Moreover, the AC50 in test [14] is 95.5 µM (active). In addition, the outcome in test [1], in [2], in test [3], in test [4], in [5] and in [6] was inactive. Moreover, the compound was classed as inactive in test [7], in test [8], in test [9], in test [10], in test [11] and in [12]. Also, the call in test [13], in [15] and in test [16] was inactive.

As for `Nc1cccc(Cl)c1`, the outcome in [1], in [2] and in [3] was inactive.

Consider `COc1cccc(C=O)c1`, for which the result in [1], in test [2] and in test [3] was inactive.

In the case of `Clc1nc(Cl)nc(Cl)n1`, the outcome in test [1], in test [2] and in test [3] was inactive.

`O=[N+]([O-])c1ccc(O)c([N+](=O)[O-])c1`: the values for the AC50 in [1] and in [4] were 79.2 µM (active) and 26.4 µM (active), respectively. In addition, the result in test [1], in [2], in test [3], in [5], in test [7] and in [8] was inactive. Moreover, the outcome in test [9], in test [10], in test [12], in test [13], in test [14] and in test [16] was inactive.

Take `O=C(OC1CCCCC1)c1ccccc1C(=O)OC1CCCCC1`: the outcome in [1] and in [2] was inactive.

Take `CC(C)c1cccc(C(C)C)c1O`: the result in test [1] and in test [2] was inactive.

In the case of `O=C(CCl)CCl`, the outcome in [1], in [2] and in test [3] was inactive.

Turning to `CC(=O)c1cc(C(C)(C)C)cc2c1CCC2(C)C`, the result in test [1], in test [2] and in test [3] was inactive.

Turning to `N#Cc1ccccn1`, the result in [1], in test [2] and in [3] was inactive.

As to `C1CCC(NC2CCCCC2)CC1`, the result in [1], in test [2] and in test [3] was inactive.

As to `COP(=O)(OC)OC`, the result in test [1], in test [2] and in test [3] was inactive.

Take `COP(=S)(OC)Oc1ccc(Sc2ccc(OP(=S)(OC)OC)cc2)cc1`: the outcome in test [1], in test [2] and in [3] was inactive.

As for `CCOP(=S)(OCC)SCSP(=S)(OCC)OCC`, the outcome in test [1], in test [2], in [3], in test [4], in test [5] and in test [6] was inactive. Moreover, the result in test [7], in [8], in [9], in test [10], in [11] and in test [13] was inactive. Further, the outcome in test [14], in test [15] and in test [16] was inactive.

In the case of `O=C(Nc1ccc2[nH]ccc2c1)c1cc2cc(F)ccc2n1Cc1cccc(F)c1`, the AC50 is 83.2 µM (active) in test [1] and 42.2 µM (active) in test [3]. The compound was called inactive in [2], in [4], in [5], in [6], in test [7] and in [8]. Also, the compound was called inactive in test [9], in test [10], in test [11], in [12], in test [13] and in test [14]. In addition, the call in test [15] and in [16] was inactive.
